# Only a selection was taken, and the strongest signals are over-represented in it overall.
# B1: C7A (Sus scrofa) (peptide)
# chain: KILRGVCKKIMRTFLRRISKKILTGKK
# Columns and labels:
# Assay in all cases: glycan array binding signal (z-score within array); higher = stronger binding
# Details in all cases: glycan notation: IUPAC condensed, linker removed; mutation: D21K
# [1] = molecular target: GalNAc(a1-3)GalNAc(b1-3)Gal(a1-4)Gal(b1-4)GlcNAc
# Summary of the method: (§1)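 Glycan array binding is given as a within-array Z-score, which can be read as non-binding when negative. The arrays, 3228 of them, came from the Consortium for Functional Glycomics database and were retained only where the protein sequence was available. Z-scores were averaged across arrays of the same protein sequence at different concentrations or buffers and across linkers.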
# [2] = molecular target: GalNAc(b1-3)Gal(a1-4)Gal(b1-4)GlcNAc(b1-3)Gal(b1-4)Glc
# Summary of the method: as §1
# GalNAc(b1-3)GlcNAc = molecular target: GalNAc(b1-3)GlcNAc
# Summary of the method: as §1
# GalNAc3S(b1-4)GlcNAc = molecular target: GalNAc3S(b1-4)GlcNAc
# Summary of the method: as §1
# GalNAc4S6S(b1-4)GlcNAc = molecular target: GalNAc4S6S(b1-4)GlcNAc
# Summary of the method: as §1
# Glc(a1-6)Glc(a1-6)Glc = molecular target: Glc(a1-6)Glc(a1-6)Glc
# Summary of the method: as §1
# GlcA(b1-3)GlcNAc = molecular target: GlcA(b1-3)GlcNAc
# Summary of the method: as §1
# [3] = molecular target: GlcNAc(b1-2)[GlcNAc(b1-6)]Man(a1-6)[GlcNAc(b1-2)Man(a1-3)]Man(b1-4)GlcNAc(b1-4)GlcNAc
# Summary of the method: as §1
# GlcNAc(b1-3)Gal = molecular target: GlcNAc(b1-3)Gal
# Summary of the method: as §1
# GlcNAc(b1-3)Gal(b1-4)Glc = molecular target: GlcNAc(b1-3)Gal(b1-4)Glc
# Summary of the method: as §1
# [4] = molecular target: GlcNAc(b1-3)Gal(b1-4)GlcNAc
# Summary of the method: as §1
# [5] = molecular target: GlcNAc(b1-3)Gal(b1-4)GlcNAc(b1-3)Gal(b1-4)GlcNAc(b1-2)Man(a1-3)[GlcNAc(b1-3)Gal(b1-4)GlcNAc(b1-3)Gal(b1-4)GlcNAc(b1-2)Man(a1-6)]Man(b1-4)GlcNAc(b1-4)[Fuc(a1-6)]GlcNAc
# Summary of the method: as §1
# [6] = molecular target: GlcNAc(b1-3)Gal(b1-4)GlcNAc(b1-3)Gal(b1-4)GlcNAc(b1-3)Gal(b1-4)GlcNAc(b1-2)[GlcNAc(b1-3)Gal(b1-4)GlcNAc(b1-3)Gal(b1-4)GlcNAc(b1-3)Gal(b1-4)GlcNAc(b1-6)]Man(a1-6)[GlcNAc(b1-3)Gal(b1-4)GlcNAc(b1-3)Gal(b1-4)GlcNAc(b1-3)Gal(b1-4)GlcNAc(b1-2)Man(a1-3)]Man(b1-4)GlcNAc(b1-4)[Fuc(a1-6)]GlcNAc
# Summary of the method: as §1
# [7] = molecular target: GlcNAc(b1-3)Gal(b1-4)GlcNAc(b1-3)Gal(b1-4)GlcNAc(b1-3)Gal(b1-4)GlcNAc(b1-3)Gal(b1-4)GlcNAc(b1-2)[GlcNAc(b1-3)Gal(b1-4)GlcNAc(b1-3)Gal(b1-4)GlcNAc(b1-3)Gal(b1-4)GlcNAc(b1-3)Gal(b1-4)GlcNAc(b1-6)]Man(a1-6)[GlcNAc(b1-3)Gal(b1-4)GlcNAc(b1-3)Gal(b1-4)GlcNAc(b1-3)Gal(b1-4)GlcNAc(b1-3)Gal(b1-4)GlcNAc(b1-2)Man(a1-3)]Man(b1-4)GlcNAc(b1-4)[Fuc(a1-6)]GlcNAc
# Summary of the method: as §1
# [8] = molecular target: GlcNAc(b1-3)Gal(b1-4)GlcNAc(b1-6)[GlcNAc(b1-3)Gal(b1-3)]GalNAc
# Summary of the method: as §1
# [9] = molecular target: GlcNAc(b1-3)[GlcNAc(b1-4)][GlcNAc(b1-6)]GlcNAc
# Summary of the method: as §1
# [10] = molecular target: GlcNAc(b1-3)[GlcNAc(b1-6)]Gal(b1-4)GlcNAc
# Summary of the method: as §1
# [11] = molecular target: Neu5Ac(a2-3)Gal(b1-3)GlcNAc6S
# Summary of the method: as §1
# [12] = molecular target: Neu5Ac(a2-3)Gal(b1-4)GlcNAc(b1-3)Gal(b1-4)GlcNAc(b1-3)GalNAc
# Summary of the method: as §1
# [13] = molecular target: Neu5Ac(a2-3)Gal(b1-4)GlcNAc(b1-3)GalNAc
# Summary of the method: as §1
# [14] = molecular target: Neu5Ac(a2-6)Gal(b1-4)GlcNAc(b1-2)Man
# Summary of the method: as §1
# [15] = molecular target: Neu5Ac(a2-6)Gal(b1-4)GlcNAc(b1-2)Man(a1-3)[Neu5Ac(a2-3)Gal(b1-4)GlcNAc(b1-2)Man(a1-6)]Man(b1-4)GlcNAc(b1-4)GlcNAc
# Summary of the method: as §1
# [16] = molecular target: Neu5Ac(a2-6)Gal(b1-4)GlcNAc(b1-2)Man(a1-3)[Neu5Ac(a2-6)Gal(b1-4)GlcNAc(b1-2)Man(a1-6)]Man(b1-4)GlcNAc(b1-4)GlcNAc
# Summary of the method: as §1
# [17] = molecular target: Neu5Ac(a2-6)Gal(b1-4)GlcNAc(b1-2)[Neu5Ac(a2-6)Gal(b1-4)GlcNAc(b1-6)]Man(a1-6)[Neu5Ac(a2-6)Gal(b1-4)GlcNAc(b1-2)Man(a1-3)][GlcNAc(b1-4)]Man(b1-4)GlcNAc(b1-4)GlcNAc
# Summary of the method: as §1
# [18] = molecular target: Neu5Ac(a2-6)Gal(b1-4)GlcNAc(b1-3)Gal(b1-4)GlcNAc(b1-3)Gal(b1-4)GlcNAc
# Summary of the method: as §1
# [19] = molecular target: Neu5Ac(a2-6)Gal(b1-4)GlcNAc(b1-3)Gal(b1-4)GlcNAc(b1-3)GalNAc
# Summary of the method: as §1
# [20] = molecular target: Neu5Ac(a2-6)Gal(b1-4)GlcNAc(b1-3)GalNAc
# Summary of the method: as §1
# [21] = molecular target: Neu5Ac(a2-8)Neu5Ac(a2-3)Gal(b1-3)GalNAc(b1-4)[Neu5Ac(a2-8)Neu5Ac(a2-3)]Gal(b1-4)Glc
# Summary of the method: as §1
binder,measurement,setting,value
B1,glycan array binding signal (z-score),[1],0.64
same,glycan array binding signal (z-score),[2],1.58
same,glycan array binding signal (z-score),GalNAc(b1-3)GlcNAc,-0.947
same,glycan array binding signal (z-score),GalNAc3S(b1-4)GlcNAc,0.857
same,glycan array binding signal (z-score),GalNAc4S6S(b1-4)GlcNAc,2.43
same,glycan array binding signal (z-score),Glc(a1-6)Glc(a1-6)Glc,-0.06
same,glycan array binding signal (z-score),GlcA(b1-3)GlcNAc,0.609
same,glycan array binding signal (z-score),[3],-0.74
same,glycan array binding signal (z-score),GlcNAc(b1-3)Gal,-1.53
same,glycan array binding signal (z-score),GlcNAc(b1-3)Gal(b1-4)Glc,-0.83
same,glycan array binding signal (z-score),[4],-0.565
same,glycan array binding signal (z-score),[5],2.43
same,glycan array binding signal (z-score),[6],2.39
same,glycan array binding signal (z-score),[7],2.49
same,glycan array binding signal (z-score),[8],-0.629
same,glycan array binding signal (z-score),[9],-0.24
same,glycan array binding signal (z-score),[10],0.238
same,glycan array binding signal (z-score),[11],1.71
same,glycan array binding signal (z-score),[12],2.25
same,glycan array binding signal (z-score),[13],0.438
same,glycan array binding signal (z-score),[14],-0.792
same,glycan array binding signal (z-score),[15],0.295
same,glycan array binding signal (z-score),[16],0.295
same,glycan array binding signal (z-score),[17],0.348
same,glycan array binding signal (z-score),[18],0.41
same,glycan array binding signal (z-score),[19],0.528
same,glycan array binding signal (z-score),[20],1.32
same,glycan array binding signal (z-score),[21],-0.48

# Reference: the supplement of paper PMC8728848
